Holding throughout (experiment): NCI-60 one-dose screen, 48 h (100 = growth as untreated, 0 = no growth, -100 = all killed)
In one experiment the test system is SK-MEL-2 melanoma. The note with it: 10 µM.
The next experiment concerns EKVX NSCLC. Conditions: 10 µM.
A further experiment relates to SN12C renal. Conditions: 10 µM.
The test system of another experiment is UO-31 renal. The note with it: 10 µM.
A further experiment relates to TK-10 renal. Conditions: 10 µM unless noted.
A further experiment concerns ACHN renal. Conditions: 10 µM.
The next experiment concerns CAKI-1 renal. The note with it: 10 µM.
In a further experiment the test system is CCRF-CEM leukemia. The note with it: 10 µM.
For another experiment, the system named is MOLT-4 leukemia. The note with it: 10 µM.
A further experiment concerns SR leukemia. The note with it: 10 µM.
A further experiment deals with RPMI-8226 leukemia. Conditions: 10 µM.
The next experiment has as its system OVCAR-8 ovarian. Conditions: 10 µM.
The test system of a further experiment is OVCAR-5 ovarian. The note with it: 10 µM.
For a further experiment, the system named is IGROV1 ovarian. Conditions: 10 µM.
A further experiment deals with OVCAR-3 ovarian. Conditions: 10 µM.
The test system of another experiment is HS 578T breast. Conditions: 10 µM.
In the next experiment the test system is NCI/ADR-RES ovarian. Conditions: 10 µM.
A further experiment has as its system OVCAR-4 ovarian. Conditions: 10 µM.
In a further experiment the test system is SK-OV-3 ovarian. The note with it: 10 µM.
For the next experiment, the system named is A498 renal. The note with it: 10 µM.

The panel holds about 83,000 compounds, 20% with a hit somewhere; the sample as a whole holds those more often.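 Note: values are percent growth. 100 is the growth of untreated cells, values between 100 and 0 indicate rising inhibition; between -100 and 0 indicates cell death.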 A number with no mark means an inactive call. The source made the active and inactive calls. Rule for the calls: active = growth percent below 10; inactive = the rest.

On to `N#CCCN(CCCN1CCOCC1)CN1C(=O)c2ccccc2C1=O`, for which the growth with SK-MEL-2 melanoma was 118%; in the experiment on EKVX NSCLC, 107%; in the experiment with SN12C renal it was 108%; with UO-31 renal, 77.2%; in the experiment on TK-10 renal, 103%; with ACHN renal, 113%. Besides, the growth in the experiment on CAKI-1 renal is 98.6%; with CCRF-CEM leukemia it was 106%; with MOLT-4 leukemia, 90.9%; in the experiment on SR leukemia, 71.8%; in the experiment with RPMI-8226 leukemia, 108%; in the experiment on OVCAR-8 ovarian, 111%. The growth in the experiment with OVCAR-5 ovarian is 106%; with IGROV1 ovarian, 102%; in the experiment with OVCAR-3 ovarian it was 120%; in the experiment on HS 578T breast, 113%; in the experiment on NCI/ADR-RES ovarian it was 109%.
`CC(=O)OCC1CCCO1` (centres undefined): the growth is 106% in the experiment on SK-MEL-2 melanoma; 96% in the experiment on EKVX NSCLC; 103% with SN12C renal; 92.2% in the experiment with UO-31 renal; 94.9% in the experiment on TK-10 renal; 106% in the experiment with ACHN renal. Moreover, the growth in the experiment with CAKI-1 renal was 101%; in the experiment with CCRF-CEM leukemia, 107%; with MOLT-4 leukemia it was 97.6%; in the experiment with SR leukemia, 102%; with RPMI-8226 leukemia, 119%; in the experiment with OVCAR-8 ovarian, 110%. Besides, the growth with OVCAR-5 ovarian was 110%; with OVCAR-4 ovarian, 102%; with SK-OV-3 ovarian it was 92%; with IGROV1 ovarian, 113%; in the experiment on OVCAR-3 ovarian, 114%; in the experiment on HS 578T breast it was 94.2%. The growth with NCI/ADR-RES ovarian was 105%.
Turning to `Cc1ccc(/C(C#N)=C/c2ccc3c(c2)OCO3)cc1`, the growth was 43.3% in the experiment with SK-MEL-2 melanoma; 87.3% with EKVX NSCLC; 90.6% in the experiment with SN12C renal; 64.3% with UO-31 renal; 80.8% in the experiment on TK-10 renal; 95.3% in the experiment with ACHN renal. In addition, the growth was 53.6% with CAKI-1 renal; 65.8% in the experiment with CCRF-CEM leukemia; 63.6% in the experiment on MOLT-4 leukemia; 25.5% in the experiment on SR leukemia; 77% in the experiment on RPMI-8226 leukemia; 94% in the experiment with OVCAR-8 ovarian. Further, the growth in the experiment on OVCAR-5 ovarian is 112%; in the experiment on IGROV1 ovarian it was 72.4%; in the experiment on OVCAR-3 ovarian it was 73.8%; in the experiment on HS 578T breast, 83.8%; in the experiment on NCI/ADR-RES ovarian it was 44.5%.
Turning to `CC1=CC(=O)c2ccccc2C1=O`, the growth is 110% in the experiment on SK-MEL-2 melanoma; 114% with EKVX NSCLC; 99.3% in the experiment on SN12C renal; 70% in the experiment with UO-31 renal; 124% with TK-10 renal; 95.2% in the experiment with ACHN renal. Further, the growth in the experiment with CAKI-1 renal is 97.5%; in the experiment on A498 renal, 103%; in the experiment with MOLT-4 leukemia, 114%; in the experiment with OVCAR-8 ovarian it was 107%; with OVCAR-5 ovarian, 105%; with OVCAR-4 ovarian, 112%. The growth with IGROV1 ovarian is 112%; with OVCAR-3 ovarian, 113%; in the experiment on HS 578T breast, 103%; in the experiment with NCI/ADR-RES ovarian, 107%.
Regarding `NC(=S)NN=C1CCCC1`, the growth with SK-MEL-2 melanoma was 104%; with EKVX NSCLC, 65.4%; with SN12C renal, 94.5%; with UO-31 renal it was 63.2%; in the experiment with TK-10 renal, 105%; in the experiment on ACHN renal it was 107%. Besides, the growth in the experiment with CAKI-1 renal is 102%; in the experiment on CCRF-CEM leukemia, 42.7%; with MOLT-4 leukemia, 66.1%; with SR leukemia, 88%; in the experiment on RPMI-8226 leukemia, 72.6%; in the experiment with OVCAR-8 ovarian, 68.8%. In addition, the growth is 115% with OVCAR-5 ovarian; 74.4% in the experiment on OVCAR-4 ovarian; 110% with SK-OV-3 ovarian; 93.4% in the experiment on IGROV1 ovarian; 47.6% with OVCAR-3 ovarian; 95.5% with HS 578T breast. In addition, the growth in the experiment on NCI/ADR-RES ovarian was 42.9%.
For `N#CC1(Nc2ccc3c4c(cccc24)CC3)CCCCC1`, the growth in the experiment with SK-MEL-2 melanoma is 90.3%; in the experiment with EKVX NSCLC, 102%; with SN12C renal, 92.7%; in the experiment with UO-31 renal it was 55.6%; with TK-10 renal, 102%; with ACHN renal it was 101%. The growth with CAKI-1 renal was 74.8%; in the experiment on CCRF-CEM leukemia it was 59%; with MOLT-4 leukemia it was 70.1%; with SR leukemia, 75.4%; in the experiment on RPMI-8226 leukemia, 77%; in the experiment on OVCAR-8 ovarian, 99.6%. Moreover, the growth is 110% with OVCAR-5 ovarian; 88.3% in the experiment on IGROV1 ovarian; 111% in the experiment on OVCAR-3 ovarian; 97.2% in the experiment with HS 578T breast; 103% in the experiment with NCI/ADR-RES ovarian.
Regarding `COc1cc(/C=N\Nc2ccccc2)ccc1OC(=O)c1ccccc1`, the growth with SK-MEL-2 melanoma is 64.3%; in the experiment on EKVX NSCLC, 66.1%; in the experiment on SN12C renal, 79.4%; in the experiment with UO-31 renal it was 21.5%; with TK-10 renal, 96.2%; with ACHN renal it was 45.2%. Further, the growth is 40.3% in the experiment with CAKI-1 renal; 37.4% in the experiment on CCRF-CEM leukemia; 38.5% in the experiment with MOLT-4 leukemia; 49.6% with SR leukemia; 54.3% in the experiment on RPMI-8226 leukemia; 80.1% with OVCAR-8 ovarian. Moreover, the growth with OVCAR-5 ovarian was 64.4%; in the experiment on IGROV1 ovarian, 60.6%; in the experiment on OVCAR-3 ovarian, 70.5%; with HS 578T breast, 87.6%; with NCI/ADR-RES ovarian, 51.2%.
Take `COc1cc(/C=C(\C#N)C(=O)c2ccccc2)ccc1OCc1ccccc1`: the growth was 127% in the experiment on SK-MEL-2 melanoma; 107% in the experiment on EKVX NSCLC; 102% in the experiment on SN12C renal; 79.7% with UO-31 renal; 109% in the experiment on TK-10 renal; 102% with ACHN renal. Moreover, the growth in the experiment with CAKI-1 renal was 96.5%; in the experiment with CCRF-CEM leukemia it was -32.5% (active); in the experiment with MOLT-4 leukemia it was 106%; in the experiment on SR leukemia it was 109%; in the experiment with RPMI-8226 leukemia, 107%; in the experiment on OVCAR-8 ovarian it was 108%. Further, the growth in the experiment on OVCAR-5 ovarian is 103%; in the experiment with SK-OV-3 ovarian, 107%; with IGROV1 ovarian, 91.1%; with OVCAR-3 ovarian, 101%; in the experiment on HS 578T breast it was 97.5%; in the experiment on NCI/ADR-RES ovarian, 98.4%.
On to `O=C(O)c1cc([N+](=O)[O-])ccc1Cl`, for which the growth in the experiment with SK-MEL-2 melanoma was 97.3%; in the experiment with EKVX NSCLC it was 118%; in the experiment on SN12C renal, 95.6%; in the experiment on UO-31 renal it was 79.9%; with TK-10 renal it was 81.2%; in the experiment on ACHN renal, 105%. The growth was 101% with CAKI-1 renal; 114% with CCRF-CEM leukemia; 73.2% in the experiment on MOLT-4 leukemia; 88.4% in the experiment with SR leukemia; 88.8% with RPMI-8226 leukemia; 96.1% in the experiment with OVCAR-8 ovarian. Also, the growth with OVCAR-5 ovarian is 104%; with OVCAR-4 ovarian, 107%; with SK-OV-3 ovarian, 106%; in the experiment with IGROV1 ovarian, 117%; in the experiment on OVCAR-3 ovarian, 115%; with HS 578T breast it was 119%. Moreover, the growth in the experiment on NCI/ADR-RES ovarian is 103%.

These data come from PubChem BioAssay (NCI).
